Out of some 52,000 compounds screened, about 1,700 (3.3%) were called active. Rule as the data show it: active = survival mostly below about 52% (no sharp cut-off); inactive = mostly above about 56%. The sample as a whole holds a higher share of actives than the screen did.
The compounds below were run on Wild type (assay: growth inhibition of S. aureus wild type versus tarO mutant, primary screen, teichoic acid synthesis inhibitors, RN4220, OD600 (AID 463173)). Conditions: S. aureus RN4220 wild type/DeltatarO growth, OD600, 18 h, active compounds read low, screened at 18.75 µg/mL (by protocol).

Row | SMILES | survival
1 | Cc1nc2ccccn2c(=O)c1NC(=O)c1ccc(F)c(F)c1 | 80% (inactive)
2 | CC1CCN(c2ccc(-c3nc(-c4ccccc4)no3)cc2[N+](=O)[O-])CC1 | 112% (inactive)
3 | NC(=O)C1CCN(C(=O)CSc2nc(O)cc(=O)[nH]2)CC1 | 97% (inactive)
4 | CC1CCCCN1C(=O)CSc1c2c(nc3cc(Cl)ccc13)CCCC2 (configuration not stated) | -1% (active)
5 | CCc1ccc(NC(=O)Cn2ncc3c(C)n(Cc4cccc(Cl)c4)c(C)c3c2=O)cc1 | 86% (inactive)
6 | O=C(Cn1c(=O)n(CCc2ccccc2)c(=O)c2cccnc21)Nc1ccc(F)cc1 | 80% (inactive)
7 | O=C1CC(c2ccccc2)Cc2[nH]c(=O)c(C(=O)Nc3cccc(F)c3)cc21 (configuration not stated) | 85% (inactive)
8 | CC1CCCCN1C(=O)CSc1nc(C2CC2)nc2ccccc12 (configuration not stated) | 110% (inactive)
9 | Cc1ccccc1C(=O)Nc1sc2c(c1C(=O)O)CCC(C(C)(C)C)C2 (configuration not stated) | 6% (active)
10 | Cc1ccc(C)c(N(CC(=O)Nc2ccccc2)S(C)(=O)=O)c1 | 99% (inactive)
11 | COc1cccc(C(=O)Nc2cccc(C(=O)OCc3cc(=O)n4c(C)csc4n3)c2)c1 | 133% (inactive)
12 | CCN(C(=O)c1cc2cc3ccc(OC)cc3nc2o1)c1cccc(C)c1 | 0% (active)
13 | CCc1ccc(C(=O)CC2(O)C(=O)N(CCc3ccccc3)c3ccc(Cl)cc32)cc1 (configuration not stated) | 5% (active)
14 | Cc1cc(Cl)ccc1NC(=O)C1CCCN(c2nnc(C)c3c(C)n(-c4ccccc4)nc23)C1 (configuration not stated) | 70% (inactive)
15 | O=C(CCSCc1ccccc1Cl)N1CCN(c2cccc(Cl)c2)CC1 | 75% (inactive)
16 | O=C(O)CCNc1ccc(Cl)cn1 | 86% (inactive)
17 | CCS(=O)(=O)NCCc1sc2nc(-c3ccc(OC)cc3)nn2c1C | 71% (inactive)
18 | Cc1[nH]n2c(=O)cc(-c3ccccc3Cl)nc2c1-c1ccccc1 | -13% (active)
19 | CCCCN(c1ccccc1)c1ncnc2c1cnn2-c1cccc(C)c1 | 68% (inactive)

Row | SMILES | survival
20 | CCOc1ccccc1CN1CCc2nc(N3CCN(c4ccccc4F)CC3)ncc2C1 | -6% (active)
21 | Cc1nn(-c2nc(-c3ccc(F)cc3)cc(C(F)(F)F)n2)c(C)c1Br | -2% (active)
22 | CC1=C(C(=O)NCCc2ccc(Cl)cc2)C2(CCCCC2)OC1=O | 73% (inactive)
23 | Cc1ccc2c(c1)-c1cc(C)nn1C(c1cc(Br)ccc1O)N2 (configuration not stated) | 131% (inactive)
24 | COc1cc(C(=O)n2nc(C)c(Sc3ccc(Cl)cc3)c2C)cc(OC)c1OC | 47% (inactive)
25 | CCc1ccccc1NC(=O)c1cc(S(=O)(=O)NCCc2ccc(OC)c(OC)c2)ccc1F | 0% (active)
26 | COc1cccc(OCc2nc3ccccc3n2CCOc2cccc(C)c2)c1 | 73% (inactive)
27 | COc1nnc(-c2ccc(N3CCCCC3)c(NC(=O)c3ccc(C)cc3)c2)c2ccccc12 | 36% (inactive)
28 | COc1cc2nc(Nc3cccc(F)c3)nc(N)c2cc1OC | 89% (inactive)
29 | COc1cccc(C(=O)N(Cc2nc(-c3ccc(Cl)cc3)no2)C(C)C)c1OC | 46% (inactive)
30 | COc1ccc(C2=C(Nc3ccc(Br)c(C)c3)c3ccccc3C2=O)cc1 | 20% (active)
31 | Cn1cc(S(=O)(=O)N2CCCCCC2)cc1C(=O)N1CCN(c2ccc(F)cc2)CC1 | 71% (inactive)
32 | Cc1cc(N2CCN(C)CC2)nc2ccc(NC(=O)c3ccc(C(C)(C)C)cc3)cc12 | -20% (active)
33 | O=C(c1ccc2c(Cl)c3c(nc2c1)CCCC3)N1CCN(c2ccc(Cl)cc2)CC1 | 90% (inactive)
34 | CCCCC(=O)OC1=C(C(=O)c2ccccc2)N(CC)S(=O)(=O)c2ccccc21 | 71% (inactive)
35 | CCCCCCc1cc2cc(-c3nnc(-c4cccc(Cl)c4)o3)c(=O)oc2cc1O | 72% (inactive)
36 | CC1=C(C(=O)NCc2cccc(F)c2)C2(CCCCCC2)OC1=O | 65% (inactive)
37 | Cc1cccc(N2CCN(Cc3nnc(-c4ccc5c(c4)OCO5)o3)CC2)c1C | 83% (inactive)
38 | CC(C)(C)OC(=O)N1CCC(c2c(C(=O)N3CCN(C(=O)c4ccco4)CC3)cnn2-c2cccc(Cl)c2)CC1 | 95% (inactive)

Row | SMILES | survival
39 | CCCN(C(=O)c1nn(-c2ccc(OC)c(Cl)c2)c(=O)c2c1c1ccccc1n2C)c1ccccc1F | 74% (inactive)
40 | Cc1cc(C)cc(Nc2cc(C(=O)NCCCN(C)C3CCCCC3)c3ccccc3n2)c1 | 26% (active)
41 | COc1ccc(-c2nn3c(=O)cc(CN4CCN(C(=O)/C=C/c5ccccc5)CC4)nc3s2)cc1 | 72% (inactive)
42 | O=C(CN(c1ccc(Cl)c(C(F)(F)F)c1)S(=O)(=O)c1ccccc1)Nc1cccnc1 | 64% (inactive)
43 | CC(C)Sc1ncc(Cl)c(C(=O)Nc2nc3ccc(S(C)(=O)=O)cc3s2)n1 | 112% (inactive)
44 | CC(C)C1N(c2ccccc2)CCN1c1ccccc1 | 110% (inactive)
45 | O=C(Nc1ccc2nn(-c3ccccc3)nc2c1)c1cc2ccccc2o1 | 80% (inactive)
46 | COc1ccc(CNC(=O)Cn2c(=O)oc3cc(S(=O)(=O)N4CCCC4)ccc32)cc1 | 91% (inactive)
47 | COCc1nc2ccccc2n1Cc1cccc(C)c1 | 81% (inactive)
48 | CC(C)Nc1nc(NC(C)C)nc(N(C)C)n1 | 115% (inactive)
49 | Cc1ccc2c(c1)NC(=O)C(CC(=O)Nc1cc(Cl)ccc1C)O2 (configuration not stated) | 77% (inactive)
50 | COc1ccccc1N1CCN(Cc2nnc(-c3ccccc3C)o2)CC1 | 82% (inactive)
51 | Cc1ccc(CNC(=O)C(CC(C)C)N2Cc3ccccc3C2=O)cc1 (configuration not stated) | 136% (inactive)
52 | CCn1c(CN2CCCCC2)nc2cc(NC(=O)COc3ccc(C(C)(C)C)cc3)ccc21 | 97% (inactive)
53 | COc1ccc(S(=O)(=O)N(CCc2ccccc2)CC(=O)NCc2ccc(C)cc2)cc1 | 67% (inactive)
54 | Cc1cc(C(=O)Nc2cccc(C(F)(F)F)c2)c2c(C)nn(-c3cccc(F)c3)c2n1 | -1% (active)
55 | CCOc1ccc(NC(=O)CN2CCN(CC(=O)Nc3ccc(N(CC)CC)cc3)CC2)cc1 | 80% (inactive)
56 | CCCn1c(SCC(=O)c2ccc3c(c2)OCCO3)nnc1-c1ccco1 | 100% (inactive)
57 | Cc1ccc(-n2ncc(C(=O)NCc3ccccc3C)c2-n2cccc2)cc1 | 88% (inactive)

Source: PubChem BioAssay AID463173 (ICCB-Longwood Screening Facility, Harvard Medical School, 2010)
